Assay results taken from PubChem BioAssay (NCI).
This is part of a sample that, as a whole, favours compounds with a hit. Of some 79,000 tested, about 15% had one in any assay. Values without a mark were called inactive. The source made the active and inactive calls. Rule as the data show it: active = growth inhibition above about 70%; inactive = the rest.

Experiments:
[1] = NCI Yeast Anticancer Drug Screen. Data for the rad50 strain (AID 155);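 also: 0% = growth of vehicle-only cultures of the same strain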; conditions: S. cerevisiae rad50 strain growth inhibition, stronger effect = higher value
Procedure, shortened: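 Readout: growth inhibition relative to vehicle-treated cultures. Compound exposure was carried out in a genetically defined yeast strain deficient in DNA damage repair.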

[2] = NCI Yeast Anticancer Drug Screen. Data for the mec2-1 strain (AID 157); conditions: S. cerevisiae mec2-1 strain, stronger effect = higher value
Procedure, shortened: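 Cells of the genetically defined mec2-1 yeast strain are incubated with test compound. Inhibition of growth is calculated against vehicle-treated controls.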

[3] = NCI Yeast Anticancer Drug Screen. Data for the sgs1 mgt1 strain (AID 161);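 also: 0% = growth of cultures given vehicle only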; conditions: S. cerevisiae sgs1 mgt1 strain, stronger effect = higher value
Procedure, shortened: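 Read-out: growth inhibition vs vehicle controls. Cells: mutant yeast strain deficient in DNA damage repair.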

[4] = NCI Yeast Anticancer Drug Screen. Data for the cln2 rad14 strain (AID 165);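 also: 0% = growth equal to vehicle treated cultures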; conditions: S. cerevisiae cln2 rad14 strain, stronger effect = higher value
Procedure, shortened: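 The screen exposed genetically defined yeast (cln2 rad14) to test compounds and scored growth inhibition relative to vehicle-treated controls.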

[5] = NCI Yeast Anticancer Drug Screen. Data for the bub3 strain (AID 167); conditions: S. cerevisiae bub3 mutant strain, stronger effect = higher value
Procedure, shortened: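 Readout: yeast growth inhibition, expressed relative to vehicle-only wells. The test organism is a mutant strain from a panel with lesions in DNA repair or checkpoint genes.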

[6] = NCI Yeast Anticancer Drug Screen. Data for the mlh1 rad18 strain (AID 175); conditions: S. cerevisiae mlh1 rad18 strain growth inhibition, stronger effect = higher value
Procedure, shortened: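 Compound-treated yeast growth, normalised to vehicle controls. Strain bears defined DNA repair mutations.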

[7] = at 5.0 µM (retest, dose inferred, filed as 0.5)
[8] = at 50.0 µM (retest, dose inferred, filed as 5.0)

| SMILES | growth inhibition [1, 7] | growth inhibition [1, 8] | growth inhibition ([1]; at 50.0 µM) | growth inhibition [2, 7] | growth inhibition [2, 8] | growth inhibition ([2]; at 50.0 µM) | growth inhibition [3, 7] | growth inhibition [3, 8] | growth inhibition ([3]; at 50.0 µM) | growth inhibition [4, 7] [%] | growth inhibition [4, 8] | growth inhibition ([4]; at 50.0 µM) | growth inhibition [5, 7] | growth inhibition [5, 8] | growth inhibition ([5]; at 50.0 µM) | growth inhibition [6, 7] | growth inhibition [6, 8] | growth inhibition ([6]; at 50.0 µM) |
| --- | --- | --- | --- | --- | --- | --- | --- | --- | --- | --- | --- | --- | --- | --- | --- | --- | --- | --- |
| Cc1ccc(C(=O)CC(O)(C(F)(F)F)C(F)(F)F)cc1[N+](=O)[O-] | 17% | 95% (active) | 88.9% (active) | -17% | 97% (active) | 90% (active) | 3% | 45% | 92.2% (active) | 25 | 94% (active) | 89.5% (active) | 5% | 96% (active) | 90.5% (active) | 9% | 97% (active) | 87.4% (active) |
| Cc1cc2c(cc1S(=O)(=O)O)C1C(C3C2C2(Cl)C(Cl)=C(Cl)C3(Cl)C2(Cl)Cl)C2(Cl)C(Cl)=C(Cl)C1(Cl)C2(Cl)Cl (configuration not stated) | 1% | 69% | 82.4% (active) | -14% | 72% (active) | 74.4% (active) | 27% | 87% (active) | 86.8% (active) | 33 | 84% (active) | 60.7% | -15% | 82% (active) | 70.8% (active) | -20% | 87% (active) | 79.2% (active) |
| CNC(=O)c1cc(NC(=O)c2ccc(C(=O)Nc3cc(C(=O)NC)cc(C4=NCCN4)c3)cc2)cc(C2=NCCN2)c1 | 3% | -3% | 98.8% (active) | 11% | 1% | 99.6% (active) | -6% | -3% | 99.3% (active) | 0 | 8% | 92.8% (active) | 5% | 1% | 98.7% (active) | 2% | -19% | 98.6% (active) |
| N=C1c2ccccc2-c2ccccc21 | 49% | 49% | 66% | 22% | 17% | 37.2% | 10% | 11% | 40.2% | 12 | 3% | 12.1% | 19% | 24% | 22.9% | 21% | 21% | 26.8% |
| CCOC1NC(=S)N(C2CCCCC2)C1(C)C (configuration not stated) | -2% | 10% | 10.8% | -2% | 3% | 1.1% | -1% | 11% | 11.8% | -2 | -11% | 75.6% (active) | -2% | -9% | -19% | -6% | 1% | 16.6% |
| O=C(CCc1ccccc1)COC(=O)c1ccc([N+](=O)[O-])cc1 | -13% | -14% | -10.4% | -2% | -25% | 3.45% | -6% | 8% | -3.6% | -26 | -14% | 10.9% | -1% | -7% | 55% | -15% | -23% | 16.4% |
| NC(=O)N/N=C(/Cc1nc2ccccc2nc1C/C(=N/NC(N)=O)c1cccc2ccccc12)c1cccc2ccccc12 | -1% | 9% | 0.65% | -13% | -7% | 34.4% | -1% | 17% | 16.8% | -5 | 2% | 82.2% (active) | -8% | -10% | 0.15% | -6% | 6% | 8.4% |
| CC1=C(C(=O)NCc2ccccc2)C(c2ccccc2[N+](=O)[O-])C(C(=O)NCc2ccccc2)=C(C)N1 | 16% | 16% | 71% (active) | 9% | 9% | 84.2% (active) | -2% | -2% | 81.4% (active) | -4 | -4% | 62.9% | 15% | 15% | 81.1% (active) | 4% | 4% | 77.6% (active) |
| Cn1cnc([N+](=O)[O-])c1Sc1nc2ccccc2s1 | 57% | 96% (active) | 91.3% (active) | 38% | 98% (active) | 92.3% (active) | 51% | 97% (active) | 92.1% (active) | 35 | 74% (active) | 90.7% (active) | 45% | 97% (active) | 91.4% (active) | 64% | 98% (active) | 90% (active) |
| COc1ccc(N=Cc2cc(Br)cc(Br)c2O)cc1.COc1ccc(N=Cc2cc(Br)cc(Br)c2O)cc1.[Co] | 79% (active) | 75% (active) | 74% (active) | 80% (active) | 88% (active) | 79.6% (active) | 90% (active) | 85% (active) | 90.6% (active) | 48 | 66% | 52.7% | 86% (active) | 59% | 62.6% | 97% (active) | 78% (active) | 80.8% (active) |
| CCOC(=O)c1ccc(C(C)C)cc1 | 3% | 96% (active) | 40.5% | 3% | 100% (active) | 79.6% (active) | 3% | 94% (active) | 55.5% | -1 | 97% (active) | 21.6% | 4% | 99% (active) | 84.3% (active) | 4% | 96% (active) | 62.1% |
| O=C1c2ccccc2-c2ccc(N3C(=O)C4CCCCC4C3=O)cc21 (configuration not stated) | -5% | 95% (active) | -31.3% | -4% | 96% (active) | 5.4% | -4% | 96% (active) | -9.15% | -8 | 95% (active) | -36.8% | 41% | 95% (active) | 74.9% (active) | -4% | 94% (active) | -26.2% |
| CC1CCCC(C(c2c[nH]c3ccccc23)c2c[nH]c3ccccc23)C1=O (configuration not stated) | 1% | 98% (active) | 96.8% (active) | 1% | 98% (active) | 58.6% | 3% | 97% (active) | 79.7% (active) | 0 | 98% (active) | 76.3% (active) | -11% | 96% (active) | 46% | -5% | 98% (active) | 97.2% (active) |
| COc1ccccc1C(=O)Nc1ccc(Cl)c(C(=O)OC(C)C)c1 | 16% | 33% | -1.8% | 7% | 20% | 22.2% | 14% | -32% | 70.8% (active) | 14 | 38% | 58.6% | 13% | 47% | 73.2% (active) | 15% | 65% | 28.7% |
| COc1cc(C)cc2c(-c3c(O)cc(O)c4c3C[C@H](C)N[C@H]4C)cc(-c3cc(-c4c(O)cc(O)c5c4C[C@H](C)N[C@H]5C)c4cc(C)cc(OC)c4c3O)c(O)c12 | -6% | 27% | -28.4% | -10% | -12% | -27.8% | -14% | -7% | 18.7% | 0 | 1% | 87% (active) | 0% | -23% | -48.5% | -18% | 27% | 2.7% |
| c1ccc(CN(CCCOc2ccccc2)Cc2ccccc2)cc1 | 2% | 25% | 56.4% | -4% | 53% | 29.9% | 5% | 85% (active) | 76.5% (active) | 3 | 15% | 72.3% (active) | 15% | 71% (active) | 79.8% (active) | 25% | 77% (active) | 80.5% (active) |
| CCN=C(N)Nc1nc(-c2ccc(Cl)cc2)cs1 | 10% | 99% (active) | 98.8% (active) | 0% | 99% (active) | 96.8% (active) | 8% | 99% (active) | 91.8% (active) | 9 | 99% (active) | 76.3% (active) | 7% | 98% (active) | 96.3% (active) | 9% | 99% (active) | 96.8% (active) |
| CN(C)CCC1(C2=CCCC2)CC/C(=C\c2ccc(Cl)cc2)C1=O (configuration not stated) | 24% | 86% (active) | 94.3% (active) | 28% | 96% (active) | 94.3% (active) | 26% | 97% (active) | 94% (active) | 31 | 97% (active) | 92.3% (active) | 37% | 98% (active) | 92.2% (active) | 33% | 97% (active) | 87.5% (active) |
| O=C1OC(=O)c2ccc([N+](=O)[O-])c3cccc1c23 | 0% | 7% | 70.4% (active) | 2% | 9% | 51.6% | 2% | 2% | 76.4% (active) | 3 | 14% | 26.4% | 0% | 16% | 74.2% (active) | 0% | 13% | 82.8% (active) |
